The target of the experiment is Follicle-stimulating hormone receptor (Homo sapiens) (UniProt P23945). Description: Counterscreen for Agonists of Thyroid Stimulating Hormone Receptor: HTRF Activity in a Follicle Stimulating Hormone Receptor Cell Line. An excerpt: NIH Chemical Genomics Center [NCGC] NIH Molecular Libraries Screening Centers Network [MLSCN] MLSCN Grant: 1 X01 MH080680-01 PI Name: Dr. Marvin Gershengorn, NIH NCGC Assay Overview: Confirmation of Thyroid Stimulating Hormone Receptor Agonists TSH is an alpha/beta heterodimeric glycoprotein hormone secreted from the anterior pituitary gland which belongs to the glycoprotein hormone family. The actions of TSH are mediated by a seven-transmembrane receptor, which upon TSH binding couples preferentially to the G-alpha (s) protein (Gs), resulting in activation of adenylate cyclase and increase in cyclic adenosine 3', 5' monophosphate (cAMP). The TSH receptor (THSR) is mainly expressed in thyroid follicular cells and regulates their growth and function. […] In order to confirm specificity of the compounds to the TSHR, a confirmatory assay was conducted on a similar family member, the Follicle Stimulating Hormone (FSH) receptor, transfected into a HEK 293 cell line, using an orthogonal detection technology to measure cAMP stimulation: antibody-based Homogeneous Time Resolved Fluorescence (HTRF).
NCGC Assay Protocol Summary: Homogeneous Time Resolved Fluorescence (HTRF) cAMP Assay. […] Plates were measured using the Envision plate reader (PerkinElmer, Boston, MA) with excitation at 330 nm and emissions of 615 nm and 660 nm. […]

Records with an inconclusive call do not appear. Calls of active or inactive are those of the source. Calls follow the shape of the dose curve; as a rule, active = well fitted curve in the direction sought with a large enough effect in the signal ratio; inconclusive = small, poorly fitted or top-dose-only effect, or a change in a side signal; inactive = no such curve, though single readings can be large or run the other way; the % refers to the signal ratio.

As for `CCOC(=O)C1=C(N)Oc2c(c(=O)oc3ccccc23)C12C(=O)N(C)c1ccccc12` (configuration not stated), the result was inactive.
Then `C=CCN1C(=O)C2(C(C(=O)OC)=C(N)Oc3c2c(=O)oc2ccccc32)c2ccccc21` (configuration not stated), with “inactive”.

The values above are taken from PubChem BioAssay AID1403 (National Center for Advancing Translational Sciences (NCATS), 2008).
